High-throughput results as filed in PubChem.
HT1080NT lethal: kills 2HG-producing HT-1080-NT fibrosarcoma cells | 1.6% of 360,000 active | HT-1080-NT fibrosarcoma viability, CellTiter-Glo ATP luminescence, 48 h | Potency, µM (doses to about 46.1 µM), for the others: top-dose activity, negative = less viability, actives largely listed as cytotoxic | AID 686970;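 also: NT is the 2HG producing partner of a matched IDH1 knockdown line; 0% = DMSO-treated cells and -100% = media-only wells without cells; nearly all actives have a fitted effect of over 55% in size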
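Fibrosarcoma NT cells, 750 per well in 5% FBS RPMI, were exposed to compound for 48 hours. Viability: CellTiter-Glo luminescence.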
KB-V1 cytotox: kills drug-selected multidrug resistant KB-V1 cells; 3.4% of 400,000 active; Potency, µM (titrated, usually from 46.1 µM), hits mostly cytotoxic; AID 1347076; KB-V1 MDR cells viability, CellTiter-Glo, 72 h; also: nearly all actives have a fitted effect of over 60% in size
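Cytotoxicity toward P-gp-expressing KB-V1 cells was determined as loss of CellTiter-Glo luminescence after 72 h at 37 degrees C. Compounds were tested in quantitative HTS format across a concentration range, with curves fitted to normalized data.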
DT40 TDP1 CPT: DT40-hTDP1 cell growth loss with CPT; chicken DT40 Tdp1-/-;hTDP1 cells + 20 nM CPT, ATP luminescence, 48 h; Potency, µM (titrated, usually from 46.2 µM), for inactives: at the highest dose activity change, negative = growth inhibition, actives largely listed as inhibitors; 12% of 420,000 active; AID 686979; also: nearly all actives have a fitted effect of over 55% in size
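Chicken DT40 Tdp1-/- cells complemented with human TDP1, 400 cells/well, exposed to compounds plus 20 nM camptothecin for at least 48 h at 37 C; viability read as ATP content by CellTiter-Glo luminescence.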
KB-3-1 cytotox: KB-3-1 parental cell cytotoxicity. Potency, µM (top dose mostly 46.1 µM), most hits filed as cytotoxic. 1.4% of 400,000 active. KB-3-1 viability, CellTiter-Glo ATP luminescence, 72 h; also: nearly all actives have a fitted effect of over 60% in size
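72 h, 37 °C compound treatment of KB-3-1 parental cells; CellTiter-Glo added, 10 min, luminescence read. Data corrected against DMSO-only plates and normalized before curve fitting.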
TDP1 cell noCPT: qHTS for Inhibitors of human tyrosyl-DNA phosphodiesterase 1 (TDP1): qHTS in cells in absence of CPT; DT40 Tdp1-/- hTDP1 cells, no CPT, ATP luminescence, 48 h; Potency, µM (doses to about 46.2 µM), without a hit: top-dose activity change, negative = growth inhibition, actives largely listed as inhibitors; 15% of 420,000 active; AID 686978, 2013; also: nearly all actives have a fitted effect of over 55% in size
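Chicken DT40 Tdp1-/- cells complemented with human TDP1, screened without camptothecin (DMSO vehicle only), 400 cells/well. Compounds pin-transferred, cells incubated at 37 °C for at least 48 hr. Growth read as ATP-dependent luminescence (CellTiter-Glo, 30 min at RT).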
HT1080 IDH1KD tx: kills HT-1080 cells with IDH1 knockdown. HT-1080 IDH1 knockdown viability, ATP luminescence, 48 h. Potency, µM (titrated, usually from 46.1 µM), inactives show at the highest dose activity, negative = toxicity, usual class: cytotoxic. 2% of 360,000 active. AID 686971;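 also: 0% = DMSO wells and -100% = cell-free medium wells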
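% activity derives from luminescence (CellTiter-Glo), normalised to DMSO and no-cell wells. HT-1080-IDH1KD cells, 750/well, had 48 h compound exposure at 37 °C.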
Numbers without * were called inactive; [ ] = dose if it differs, or a comment. Hits are enriched below; roughly 19% of the tested compounds scored in any of these assays. Calls follow the shape of the dose curve; as a rule, active = well fitted curve in the direction sought with a large enough effect; inconclusive = small, poorly fitted or top-dose-only effect, or another doubt; inactive = no such curve, though single readings can be large; an effect the other way counts as inactive or inconclusive. Unless noted, % is scaled to controls: 0 for no effect and ±100 for the full control effect; potency is read from the fitted curve at half-maximal effect.

What do the screens show for `CCc1ccc(NCc2cc3cc4c(cc3n(CC(=O)Nc3ccccc3OC)c2=O)OCCO4)cc1`?
KB-V1 cytotox: inactive; KB-3-1 cytotox: inactive

Results for CCOC(=O)[C@@H]1[C@H]2COc3ccc(Br)cc3[C@H]2N2C(=O)N(c3ccc(C(F)(F)F)cc3)C(=O)[C@]12C ?
HT1080NT lethal: 1.3%; KB-V1 cytotox: inactive; DT40 TDP1 CPT: inconclusive; KB-3-1 cytotox: inactive; TDP1 cell noCPT: 11.6µM*; HT1080 IDH1KD tx: -1.0%

What do the screens show for `CCOC(=O)/C=c1\s/c(=C\c2ccc(C#N)cc2)c(=O)n1CC(=O)NCc1ccco1`?
HT1080NT lethal: 7.4%; KB-V1 cytotox: inactive; DT40 TDP1 CPT: 17.9%; KB-3-1 cytotox: inactive; TDP1 cell noCPT: -12.5%; HT1080 IDH1KD tx: 5.2%

What do the screens show for `COc1ccc(NS(=O)(=O)c2ccc3[nH]c4c(c3c2)CCCC4)cc1OC`?
DT40 TDP1 CPT: 13µM*; TDP1 cell noCPT: 14.6µM*

How did CCOc1cccc(C2C=C(c3ccc4c(c3)OCO4)NC(c3ccccc3Cl)N2)c1O (stereo not drawn) do in these assays?
KB-V1 cytotox: inactive; DT40 TDP1 CPT: inconclusive; KB-3-1 cytotox: inactive; TDP1 cell noCPT: 11.2µM*

Results for Cc1nn(C)c(C)c1CN(C)C(=O)c1cc2n(n1)C(C(F)(F)F)CC(c1cccs1)N2 (stereo not drawn) ?
HT1080NT lethal: -20.5%; KB-V1 cytotox: inactive; DT40 TDP1 CPT: 25.9µM*; KB-3-1 cytotox: inactive; TDP1 cell noCPT: 16.4µM*; HT1080 IDH1KD tx: -13.5%

What do the screens show for `Cc1ccc(C)c(OCCn2cc(/C=C(\C#N)C(=O)NCC3CCCO3)c3ccccc32)c1` (stereo not drawn)?
HT1080NT lethal: -1.9%; KB-V1 cytotox: inactive; DT40 TDP1 CPT: inconclusive; KB-3-1 cytotox: inconclusive; TDP1 cell noCPT: inconclusive; HT1080 IDH1KD tx: -15.6%

Results for Cc1ccc(NC(=O)C2CC(=O)N(c3ccc(OC(C)C)cc3)C2)cc1 (stereo not drawn) ?
DT40 TDP1 CPT: inconclusive; TDP1 cell noCPT: -17.1%

How did COc1cccc(CN2Cc3cccc4c3[C@H](C=CC4)CC2=O)c1 do in these assays?
KB-V1 cytotox: inconclusive; DT40 TDP1 CPT: inconclusive; KB-3-1 cytotox: inactive; TDP1 cell noCPT: inconclusive

Results for Cc1ccccc1-c1nnc2c3ccccc3c(C)nn12 ?
HT1080NT lethal: 9.0%; KB-V1 cytotox: 7.31µM*; DT40 TDP1 CPT: 2.1%; KB-3-1 cytotox: inconclusive; TDP1 cell noCPT: inconclusive; HT1080 IDH1KD tx: 6.1%

What do the screens show for `CCOC(=O)C1=C(CN2CCC(C)CC2)NC(=O)NC1c1ccc(F)cc1` (stereo not drawn)?
KB-V1 cytotox: inactive; DT40 TDP1 CPT: -5.1%; KB-3-1 cytotox: inactive; TDP1 cell noCPT: -25.9%

How did CC1CCN(C2=NC(=O)/C(=C/c3cn(-c4ccccc4)nc3-c3cccc(S(=O)(=O)N(C)C)c3)S2)CC1 do in these assays?
HT1080NT lethal: -1.9%; KB-V1 cytotox: inactive; DT40 TDP1 CPT: 7.31µM*; KB-3-1 cytotox: inactive; TDP1 cell noCPT: 6.51µM*; HT1080 IDH1KD tx: -0.5%

How did CC1(C)CC[C@]2(C(=O)O)CC[C@]3(C)C(=CCC4[C@@]5(C)CC[C@H](O)C(C)(C)C5[C@H](O)C[C@]43C)C2C1 (stereo partly drawn) do in these assays?
DT40 TDP1 CPT: 3.3%; TDP1 cell noCPT: -19.6%

Results for CC(C)(C)n1nnnc1C(c1cc2ccccc2o1)N1CCOCC1 (stereo not drawn) ?
HT1080NT lethal: 0.1%; KB-V1 cytotox: inactive; DT40 TDP1 CPT: -2.1%; KB-3-1 cytotox: inactive; TDP1 cell noCPT: -22.0%; HT1080 IDH1KD tx: 4.9%

What do the screens show for `O=C1N[C@H]2CC=C[C@H]2N(Cc2cccs2)c2ccccc21`?
HT1080NT lethal: 0.0%; KB-V1 cytotox: inactive; DT40 TDP1 CPT: inconclusive; KB-3-1 cytotox: inactive; TDP1 cell noCPT: -10.1%; HT1080 IDH1KD tx: -2.6%

How did CCOC(=O)c1sc(NC(=O)Nc2ccccc2Cl)cc1C do in these assays?
HT1080NT lethal: -10.9%; KB-V1 cytotox: 20.6µM*; DT40 TDP1 CPT: 23.1µM*; KB-3-1 cytotox: inconclusive; TDP1 cell noCPT: 14.6µM*; HT1080 IDH1KD tx: -6.5%

What do the screens show for `CCCn1c(=N)n(CCOc2ccc(OC)cc2)c2ccccc21`?
HT1080NT lethal: inconclusive; KB-V1 cytotox: inactive; DT40 TDP1 CPT: 16.4µM*; KB-3-1 cytotox: inconclusive; TDP1 cell noCPT: 18.4µM*; HT1080 IDH1KD tx: inconclusive

Results for COc1ccc(-c2ccc3ncnc(NCc4nc(C)cs4)c3c2)cc1OC ?
KB-V1 cytotox: inconclusive; KB-3-1 cytotox: inactive

Results for CCC(C)[C@H]1CNCCN1CC1(c2ccccc2)CC1 (stereo partly drawn) ?
HT1080NT lethal: -1.7%; KB-V1 cytotox: inactive; DT40 TDP1 CPT: 20.6µM*; KB-3-1 cytotox: inactive; TDP1 cell noCPT: 18.4µM*; HT1080 IDH1KD tx: -0.6%

Results for COc1ccc(-c2nc3c(c(SCc4cc(C)ccc4C)n2)Cc2c(CO)cnc(C)c2O3)cc1 ?
KB-V1 cytotox: inactive; DT40 TDP1 CPT: -3.7%; KB-3-1 cytotox: inactive; TDP1 cell noCPT: -2.1%

How did CCCCCCCCCCCCCCCCCC(=O)OCCO do in these assays?
DT40 TDP1 CPT: inconclusive; TDP1 cell noCPT: -40.1%

Results for Cc1nc2ccccn2c1C(=O)N/N=C/c1ccc([N+](=O)[O-])o1 ?
HT1080NT lethal: -16.6%; KB-V1 cytotox: inconclusive; DT40 TDP1 CPT: 2.91µM*; KB-3-1 cytotox: inactive; TDP1 cell noCPT: 5.8µM*; HT1080 IDH1KD tx: -6.7%
